# Sampled rows, rich in hits. Any-hit rate of the full collection: about 0.5%.
# CBFb RUNX1 block: qHTS Assay for Compounds Blocking the Interaction Between CBF-beta and RUNX1 for the Treatment of Acute Myeloid Leukemia | AID 1477, 2009 | 230,000 tested, under 10 active | Potency, µM (series often up to 59.8 µM), inactives show at the top dose activity, negative = inhibition, usual class: inhibitors | AlphaScreen CBFb-His/RUNX1-biotin binding, biochemical | Runt-related transcription factor 1 (Homo sapiens) + Core-binding factor subunit beta …; note: % of control where 0% means no effect
#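 Read-out: AlphaScreen. Format: His-CBF-beta with biotinylated RUNX1 (30 nM each) preincubated 20 min, compound 15 min, Ni-chelate plus streptavidin beads 90 min; room temperature throughout.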
# RGS12 GoLoco inh: qHTS Assay for Inhibitors of RGS12 GoLoco Motif Activity (Red Fluorophore); Guanine nucleotide-binding protein G(i) subunit alpha-1 (Homo sapiens), P63096; Gai1:RGS12 GoLoco peptide FP, rhodamine, 10 min; Potency, µM (doses to about 61.6 µM), for the others: at the top dose activity, negative = inhibition, actives largely listed as inhibitors; hit rate 0.44% among 230,000; active = well fitted inhibition curve with a large enough effect, not every such curve was filed as active; inactive = no such curve, though single readings can be large or run the other way; note: potency is the fitted concentration of half-maximal effect; % is set by controls: 0 for no effect and ±100 for the full control effect; nearly all actives have a fitted effect of over 30% in size
# Target sequence (P63096 whole entry, looked up): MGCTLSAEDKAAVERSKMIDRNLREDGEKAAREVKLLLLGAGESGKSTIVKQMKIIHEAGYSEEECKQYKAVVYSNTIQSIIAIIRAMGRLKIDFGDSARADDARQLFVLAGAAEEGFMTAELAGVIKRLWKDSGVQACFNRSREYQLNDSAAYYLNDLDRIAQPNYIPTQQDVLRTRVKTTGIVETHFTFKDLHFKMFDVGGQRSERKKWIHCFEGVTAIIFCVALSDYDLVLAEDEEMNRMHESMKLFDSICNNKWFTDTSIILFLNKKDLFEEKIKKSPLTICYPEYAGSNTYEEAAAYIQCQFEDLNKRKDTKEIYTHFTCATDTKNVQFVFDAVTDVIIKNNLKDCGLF
# ERK EGF inh: qHTS Assay for Inhibitors of the ERK Signaling Pathway using a Homogeneous Screening Assay; Stimulation with EGF; hit rate 0.41% among 130,000; Potency, µM (highest dose often 11.5 µM), for inactives: at the top dose activity change, negative = inhibition, hits mostly inhibitors; HEK293-V1b, EGF-stimulated phospho-ERK AlphaScreen; AID 1454, 2008;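 note: potency is the fitted concentration of half-maximal effect; plate controls were stimulated vehicle wells for no effect and unstimulated vehicle basal for full effect; nearly all actives have a fitted effect of over 55% in size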
#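 After overnight plating in 1% FBS, HEK293-V1b cells received test compound for half an hour, then a 5 min pulse of EGF (25 nM); ERK phosphorylation in lysates was read by bead-based AlphaScreen.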
# * = called active by the depositor; ? = inconclusive; . = no result shown; [ ] = another dose, or the depositor's remark. Unless noted, calls come from the whole dose curve; as a rule, active = well fitted curve in the direction sought with a large enough effect; inconclusive = small, poorly fitted or top-dose-only effect, or another doubt; inactive = no such curve, though single readings can be large; an effect the other way counts as inactive or inconclusive.
SMILES,CBFb RUNX1 block,RGS12 GoLoco inh,ERK EGF inh
FC(F)(F)c1cccc(-c2noc(-c3cc(-c4ccccc4)c(C(F)(F)F)s3)n2)c1,11%,4%,9%
N#Cc1c(N)sc(=S)c2c1CCCCC2,-26%,25µM*,.
CCCCC/C=C\C/C=C\CCCCCCCCCC(=O)NCCCC(=O)O,11%,2%,5%
Cc1n[nH]c(C)c1N1C(=O)c2cccc3c(N4CCCCCC4)ccc(c23)C1=O,20%,20µM*,.
CC1CC(OC(=O)CN2CCCCC2)CC(C)(C)C1 (stereo unspecified),3%,1%,5%[57.5 µM]
O=[N+]([O-])c1cccc(-c2ccc(C(=S)N3CCOCC3)o2)c1,3%,18%,2%
Cc1ccc(N2C(=O)C3CC(c4ccccc4)=C4C5C=CC(C6C(=O)N(c7ccc(C)cc7)C(=O)C56)C4C3C2=O)cc1 (stereo unspecified),3%,5%,3%
Cc1ccc(S(=O)(=O)N[C@H]2COC(=O)[C@H](C)COC(=O)C/C=C\[C@H]2C)cc1,-5%[13.1 µM],.,.
CC(=O)Nc1ccc(-c2csc(Nc3ccc(Cl)cn3)n2)cc1,-12%,3%,1%
CC1=NN(c2ccccc2)C(=O)/C1=C\c1cc(C)n(-c2ccccc2)c1C,?,-11%,-5%
CC1CCN(C2=C(NS(=O)(=O)c3ccccc3)C(=O)c3ccccc3C2=O)CC1,.,7%,18µM*
CC(C)(C)c1ccc(-c2cn(-c3ccc(Br)cc3)c3[n+]2CCCS3)cc1,0%,35µM*,5%
COCC#Cc1ccc(C2NC(C(=O)O)CCC2C)cc1 (stereo unspecified),-3%[13.1 µM],.,.
CCCC/C=C/[C@@H](c1ccccc1)C1COC(=O)CC1O (stereo partly specified),17%,.,.
CCn1c(CSc2nccn2C)nc2cc(C(=O)O)ccc21,23%,16µM*,.
CC(S)C(=O)NCC(=O)O (stereo unspecified),1%,10µM*,.
Cc1cc(/C=N/Nc2ccc([N+](=O)[O-])cn2)c(C)n1-c1ccc(C(=O)O)cc1,?,22%,-4%
N#Cc1cccc(-c2nc(NCc3ccccc3)c3ccccc3n2)c1,.,8%,.
CC(C)(C)c1ccc(S(=O)(=O)/C=C\C#N)cc1,-12%[21.7 µM],3%,4%
COc1cccc(N=c2oc3cc(O)ccc3cc2C(=O)NCC2CCCO2)c1 (stereo unspecified),-20%,13%,28µM*
CCC(C)c1ccc(O[C@@H]2O[C@H](CO)[C@@H](O)[C@H](O)[C@H]2NC(C)=O)cc1 (stereo partly specified),-6%,-4%,7%
O=C1C(Cl)=C(Nc2ccccc2)C(=O)c2ccccc21,6%,9%,?
CC(C)N1CCN(c2ccc(C(=O)c3c(-c4ccc(O)cc4)sc4cc(O)ccc34)cc2)CC1,-24%,.,.
COc1ccc(/C=N/NC(=O)c2cccnc2)cc1COc1ccc([N+](=O)[O-])cc1,-3%,5%,22µM*
CN1CCN(CCCBr)CC1,.,0%[14.2 µM],.
SMILES,CBFb RUNX1 block,RGS12 GoLoco inh,ERK EGF inh
O=C(NNC(=S)NC1CCCCC1)c1sc2ccccc2c1Cl,-12%,5%,2%
N#Cc1c(N)sc2c1CCCCCC2,-3%,.,.
CCCCc1ccc(N/C(N)=N/c2nc(C)cc(C)n2)cc1,3%,-7%,18µM*
Cn1ccnc1SCC(=O)c1ccc2ccccc2c1,11%,-5%,3%
Cc1ccccc1Nc1nc(NCc2ccco2)c2ccccc2n1,-3%,-2%,-2%
Cc1ccc2[nH]c(O)c(N=Nc3nc4ccccc4s3)c2c1,-8%,14%,-1%[57.5 µM]
O=C(Nc1ccccc1)c1cc([N+](=O)[O-])ccc1NC1CCCCC1,-30%,.,.
O=Nc1c(O)[nH]c2ccc(F)cc12,13%,18%,1%
Cc1cc2ccccn2c1C(=O)c1ccc([N+](=O)[O-])o1,.,0%,18µM*
O=P1(O)Oc2c(-c3ccccc3)cc3ccccc3c2-c2c(c(-c3ccccc3)cc3ccccc23)O1,-6%,4%,1%
CC(C)[C@H]1COC(c2cccc([N+](=O)[O-])c2)=N1,-25%[136 µM],12%[136 µM],.
COc1ccccc1-c1csc(NC(=O)c2ccc(N3C(=O)CCC3=O)cc2)n1,0%,3%,28µM*
CCCCN1C(=O)c2ccc(C(=O)Nc3ccc(C)c(S(=O)(=O)N(C)C)c3)cc2C1=O,3%,-2%,25µM*
CCN(CC)c1ccc(N=Nc2nn(C)c(C)c2[N+](=O)[O-])cc1,.,15%,16µM*

# Screening data (PubChem BioAssay)
